# Measured values as given in PubChem BioAssay AID588413 (Sanford-Burnham Center for Chemical Genomics, 2011).
# About 2,500 (0.74%) of roughly 340,000 compounds were called active.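 How the source made its calls: active means inhibition above about 55% (limit read from the data); inactive means the rest.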 This excerpt belongs to a sample that is enriched for actives.
# Assay: Gli-Sufu pathway antagonists, primary screen, luciferase luminescence, Sufu-KO-LIGHT cells, uHTS (AID 588413);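 further: 0% = DMSO-treated cells and 100% = wells with medium but no cells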
# Details: Sufu-KO-LIGHT fibroblasts, Gli luciferase reporter luminescence; at 5 µM; hits give high values
row,Compound,inhibition
1,Cn1cnc2c1c(=O)n(Cc1ccccc1C#N)c(=O)n2C,6.5% (inactive)
2,COc1ccccc1-c1nnc(NC(=O)c2cccc(N3C(=O)CCC3=O)c2)o1,-6.14% (inactive)
3,COc1cccc(CN(C)C(=O)CC23CC4CC(CC(C4)C2)C3)c1OC,-2.54% (inactive)
4,O=C(COC(=O)c1ccc(O)cc1O)c1ccc2c(c1)OCCO2,-30.6% (inactive)
5,Cc1noc(NS(=O)(=O)c2ccc(N3CC(O)=C(c4ccccc4)C3=N)cc2)c1C,-2.28% (inactive)
6,COc1ccc(CC(=O)NCC(=O)N/N=C/c2cc(Br)ccc2OC)cc1,-1.49% (inactive)
7,Cc1ccc(C(=O)C(=S)N2CCOCC2)cc1,-12.9% (inactive)
8,CCCN(C(=O)CSc1nnnn1C)c1c(N)n(Cc2ccccc2)c(=O)[nH]c1=O,-4.32% (inactive)
9,CCCc1nnc(SCC(=O)Nc2ccc(C(=O)OCC)cc2)o1,-7.14% (inactive)
10,COc1ccccc1/C=C/CN1CCC(CO)(Cc2ccccc2)CC1,65.4% (active)
11,Cc1ccc(NC(=O)c2sccc2C)cc1[N+](=O)[O-],-30.3% (inactive)
12,CCOC(=O)C1=C(C)c2ccccc2OC1(C)C(=O)OCC (stereo not given),-1.26% (inactive)
13,COc1ccccc1N(CC(=O)Nc1ccccc1C(=O)N1CCCC1)S(C)(=O)=O,-5.37% (inactive)
14,CCN1/C(=C/C(=S)Nc2ccccc2)Sc2ccccc21,67.6% (active)
15,O=c1ccn(Cc2ccccc2Cl)cc1,17% (inactive)
16,COc1ccc(C(=O)NC2CCCc3c2cnn3-c2cccc(C)c2C)c(OC)n1 (stereo not given),57% (active)
17,Oc1c(CN2CCN(c3ccc(F)cc3)CC2)cc(Cl)c2cccnc12,92.7% (active)
18,Cc1cc(NC(=O)c2cccc(N3C(=O)CCC3=O)c2)no1,98.8% (active)
19,Cn1c(N)c(C(=O)COC(=O)/C=C/c2ccc(OC(F)F)cc2)c(=O)n(C)c1=O,5.01% (inactive)
20,CC(=O)c1ccc(S(=O)(=O)NC2CC(=O)N(c3ccc4c(c3)OCCO4)C2)cc1 (stereo not given),-3.34% (inactive)

row,Compound,inhibition
1,NS(=O)(=O)c1cc(Cl)c(Cl)c(S(N)(=O)=O)c1,-6.05% (inactive)
2,COc1ccc(S(=O)(=O)Nc2ccccc2C(=O)N2CCCC2)cc1C,-10.7% (inactive)
3,COc1ccc(S(=O)(=O)NC(C)c2ccccc2)cc1C(=O)N1CCCCC1 (stereo not given),12.8% (inactive)
4,Cc1ccc(C)c(NS(=O)(=O)c2c(C)[nH]c(C)c2C(=O)N2CCCCC2)c1,-12.2% (inactive)
5,COc1ccc(Cc2nnc(N/N=C/c3ccccc3O)[nH]c2=O)cc1OC,88.1% (active)
6,Cn1nccc1C(=O)NC1CCCc2c1cnn2-c1ccc(F)cc1F (stereo not given),73% (active)
7,CCN(CC)S(=O)(=O)c1ccc(OC(C)C)c(N)c1,-7.56% (inactive)
8,CCCC1=Nc2cc(C(=O)NCCN3CCCC3)ccc2Sc2ccccc21,18.7% (inactive)
9,O=C(Nc1ccc(S(=O)(=O)Nc2nccs2)cc1)c1cc(-c2ccncc2)nc2ccccc12,0.2% (inactive)
10,O=C(OCC(=O)N1CCc2ccccc21)C1CCCN1S(=O)(=O)c1ccc(Cl)cc1 (stereo not given),-11.8% (inactive)
11,CNS(=O)(=O)c1ccc(NC(=O)C2CC(=O)N(c3ccc(Cl)cc3)C2)cc1 (stereo not given),-4% (inactive)
12,Cc1ccc(S(=O)(=O)c2nc(-c3cccs3)oc2NCc2cccnc2)cc1,3.04% (inactive)
13,O=C(CCNC(=O)c1ccc(Br)cc1)NCC(c1ccco1)N1CCCCC1 (stereo not given),2.12% (inactive)
14,C=CCc1c(C)nc2cc(-c3ccccc3)[nH]n2c1=O,27.4% (inactive)
15,Cc1ccc(S(=O)(=O)N2CC(C)N(S(C)(=O)=O)C2)cc1 (stereo not given),-2.13% (inactive)
16,Cc1ccc(-n2c(O)c(C=Nc3ccc(S(=O)(=O)Nc4ncccn4)cc3)c3ccccc3c2=O)cc1C,-0.18% (inactive)
17,Cc1cc(NC(=O)CN2CCCC(C)C2)n(-c2nc3ccccc3s2)n1 (stereo not given),20% (inactive)
18,CCCC1=Nc2cc(C(=O)NCc3ccco3)ccc2Sc2ccccc21,65.9% (active)
19,Cn1c(=O)c2c(nc(NCCc3ccccc3)n2Cc2ccccc2)n(C)c1=O,62.7% (active)
20,O=C1C(Cl)=C(N2CCOCC2)C(=O)N1c1ccccc1,0.4% (inactive)

row,Compound,inhibition
1,CCc1nnc(NC(=O)CCN(c2ccc(C)cc2)S(=O)(=O)c2ccccc2)s1,-7.2% (inactive)
2,CCc1ccc(CNC(=O)C2CCCN(c3nc4ccccc4o3)C2)cc1 (stereo not given),5.09% (inactive)
3,N#CCC(=O)NC(=O)NCC1CC1,-8.84% (inactive)
4,CCOC(=O)c1ccc(NC(=O)Cc2cccs2)cc1,-48% (inactive)
5,O=C(O)c1ccc(N/N=C/c2ccc3ncccc3c2)cc1,67% (active)
6,CCOc1cc(C2/C(=C(/O)c3ccc(S(=O)(=O)N4CCCCC4)cc3)C(=O)C(=O)N2CCOC)ccc1O (stereo not given),-6.41% (inactive)
7,COc1ccc(NC(=O)CNC(=O)Cn2ccc3ccccc3c2=O)c(OC)c1,-0.61% (inactive)
8,O=C1CSC(=O)N1CCOCCN1C(=O)CSC1=O,-19.6% (inactive)
9,COc1ccc(N(CC(=O)Nc2ccc(F)c(F)c2)S(=O)(=O)c2c(C)[nH]c(=O)[nH]c2=O)cc1,-1.05% (inactive)
10,COc1cc(C(F)(F)F)c(C(=O)N(C)c2ccc(Cl)cc2)cn1,0.82% (inactive)
11,N=c1c2c3c(sc2nc2n1CCCCC2)CCCC3,-5.48% (inactive)
12,CN(C)c1ccc(CNC2C3CC4CC(C3)CC2C4)cc1 (stereo not given),1.25% (inactive)
13,O=c1c2ccccc2nc2n1C(CSCc1cccc(C(F)(F)F)c1)CS2 (stereo not given),65.9% (active)
14,N#Cc1ccc(CN2CCN(CC(=O)Nc3ccccc3C(=O)NC3CC3)CC2)cc1,-0.74% (inactive)
15,CCOc1cccc(/C=N/N2C(=O)CSC2=S)c1O,-1.42% (inactive)
16,COc1ccc(C(=O)NCC(=O)N/N=C/c2ccc([N+](=O)[O-])o2)cc1OC,-0.07% (inactive)
17,Cc1ccc(S(=O)(=O)N(Cc2cc3ccccc3[nH]c2=O)CC2CCCO2)cc1 (stereo not given),64.1% (active)
18,O=C(CNc1ccc(F)cc1F)NC(=O)NCc1ccco1,-1.84% (inactive)
19,CN(CC(=O)NC(=O)Nc1ccccc1F)Cc1ccccc1,-0.74% (inactive)
20,CCCc1c(C(=O)Nc2ccc(F)cc2)cnn1-c1ccccc1,-12.3% (inactive)
